The results in this text go back to PubChem BioAssay (NCATS).

Results filed as inconclusive are left out. Unmarked numbers belong to inactive results. Activity calls are given as the source filed them. Calls come from the whole dose curve; as a rule, active = well fitted curve in the direction sought with a large enough effect; inconclusive = small, poorly fitted or top-dose-only effect, or another doubt; inactive = no such curve, though single readings can be large; an effect the other way counts as inactive or inconclusive. Square brackets hold non-standard residues; d marks the D form. Peptide text beside a SMILES is read from it. ξ: configuration not given here. ξL = CC(C)CC(N)C(=O)O

A short description of one assay: qHTS assay for small molecule disruptors of mitochondrial membrane potential screened against the NCATS CANVASS Library (AID 1347389). Note: % is set by controls: 0 for no effect and ±100 for the full control effect; nearly all actives have a fitted effect of over 60% in size. Particulars: HepG2 mitochondrial membrane potential, m-MPI red/green ratio, 1.5 h; series mostly up to 46.1 µM; activity change, negative = depolarization: at the top concentration. The method, boiled down: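 Red/green fluorescence ratio read-out: J-aggregates ex 540/em 590 nm, monomers ex 490/em 535 nm. HepG2, 1 hr compound treatment, then 30 min Mito-MPS dye at 37C. 11-pt qHTS concentration series.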
For orientation: In qHTS, concentration-response curves come from the screen itself.
Turning to `C=C[C@@](C)(O)CC[C@@H]1[C@@]2(C)CCCC(C)(C)[C@@H]2CC[C@@]1(C)O`, the “activity change, negative = depolarization” value is 3.38%.

As for `COc1ccc([C@@H]2c3cc4c(cc3C(=O)[C@H](C)C2C)OCO4)cc1OC` (some centres undefined), the “activity change, negative = depolarization” value is -9.97%.

Consider `C/C(=C\[C@H](C)C(=O)C[C@H](O)CC1CC(=O)NC(=O)C1)[C@@H]1OC(=O)CCCC/C=C/[C@@H](O)C[C@@H]1C`, for which the “activity change, negative = depolarization” value was 3.86%.

For `CC1=C[C@H]2[C@H]3C(=O)C(c4ccc(O)cc4)=C[C@@]3(c3ccc(O)cc3)[C@@H]1C(=O)[C@]2(C)O`, the “activity change, negative = depolarization” value is -32.2%.

In the case of `C/C(=C\[C@H](C)C(=O)/C=C/CC1CC(=O)NC(=O)C1)[C@@H]1OC(=O)CCCC/C=C/[C@H](O)[C@@H](O)[C@@H]1C`, the “activity change, negative = depolarization” value is 7.41%.

On to `C[C@H]1CCC2(OC1)O[C@H]1C[C@H]3[C@@H]4CC(=O)[C@]5(O)C[C@H](O)CC[C@@]5(C)[C@H]4CC[C@@]3(C)[C@H]1[C@H]2C` (some centres undefined), for which the “activity change, negative = depolarization” value is -6.9%.

Regarding `C/C1=C/[C@@H](C)[C@H](O)C/C=C/CC/C=C/C(=O)O[C@@H]1[C@H](C)C(=O)CCCC1CC(=O)NC(=O)C1`, the “activity change, negative = depolarization” value was 18.1%.

A short description of another assay: Secretion counterscreen for inhibitors of the SERCaMP assay screened against the NCATS CANVASS Library (AID 1347390). For activity change, negative = inhibition: % is set by controls: 0 for no effect and ±100 for the full control effect.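 Note: light from luciferase secreted into medium read as a measure of general secretion.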 Note: potency is the fitted concentration of half-maximal effect. Particulars: SH-SY5Y constitutive GLuc secretion, luminescence, 20 h; series mostly up to 76.6 µM; activity change, negative = inhibition: at the top concentration. Summed up: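 Luminescence from constitutively secreted GLuc in SH-SY5Y-GLuc STOP cells, read after coelenterazine addition, served as read-out. Compounds tested 0.001 - 77 uM for 20 h at 37C; Brefeldin A as positive control.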
For orientation: Counterscreens check selectivity or assay interference.
On to `O[C@H]1C=C2[C@H]3CN(Cc4cc5c(cc43)OCO5)[C@H]2C[C@@H]1O`, for which the Potency is 38.4 µM (active).

With `CC[C@@H](c1cc(OC)c(OC)cc1OC)[C@H](C)[C@@H](/C(C)=C/c1cc(OC)c(OC)cc1OC)c1cc(OC)c(OC)cc1OC`, the Potency result was “inactive”.

As for `C/C=C/c1cc2c(c(=O)o1)C(=O)[C@@H](O)[C@H](C)O2`, the Potency is 34.3 µM (active).

With `CC[C@@H](C)[C@H]1NC(=O)C(CC(C)C)NC(=O)[C@@H](CC(C)C)NC(=O)[C@H](Cc2c[nH]c3ccccc23)NC(=O)CNC(=O)[C@@H](CC(N)=O)NC1=O` (stereo partly drawn) (cyclo(GW[dL][ξL][dI][dN])), the “activity change, negative = inhibition” value was -28.7%.

With `COc1cc2c(cc1OC)[C@@H](c1ccc3c(c1)OCO3)C(C)[C@@H](C)C2=O` (some centres undefined), the “activity change, negative = inhibition” value is -21.4%.

`CC(C)[C@@H]1CC(=O)c2coc3c2[C@H]1C[C@@H](C)C3=O`: the “activity change, negative = inhibition” value was -30%.

As to `COc1cc2oc3ccccc3c(=O)c2cc1OC`, the “activity change, negative = inhibition” value is -13.1% [at 152 µM].

As to `COC(=O)[C@@]1(C)CCC[C@]2(C)c3cc(OC)ccc3CC[C@@H]12`, the “activity change, negative = inhibition” value was -3.3%.

On to `COc1cc(C2C3=C(Cc4cc5c(cc42)OCO5)C(=O)OC3)cc(OC)c1OC` (centres undefined), for which the “activity change, negative = inhibition” value is -4.51%.

Turning to `COc1ccc([C@@H]2c3cc4c(cc3C(=O)[C@H](C)C2C)OCO4)cc1OC` (some centres undefined), the “activity change, negative = inhibition” value is -28%.

For `C=C1C(=O)O[C@H]2[C@H]1CCC(C)=C1CC[C@@](C)(O)[C@@H]12`, the Potency was 34.3 µM (active).

In the case of `C/C(=C\[C@H](C)C(=O)/C=C/CC1CC(=O)NC(=O)C1)[C@@H]1OC(=O)CCCC/C=C/[C@H](O)[C@@H](O)[C@@H]1C`, the “activity change, negative = inhibition” value was -25.2%.

Regarding `C[C@H](c1cnc(N)[nH]1)c1ccc(O)c2[nH]cc(-c3cnc(-c4c[nH]c5ccccc45)c(=O)[nH]3)c12`, the “activity change, negative = inhibition” value is -17.8%.

For `C[C@H]1CCC2(OC1)O[C@H]1C[C@H]3[C@@H]4CC(=O)[C@]5(O)C[C@H](O)CC[C@@]5(C)[C@H]4CC[C@@]3(C)[C@H]1[C@H]2C` (some centres undefined), the “activity change, negative = inhibition” value is 17.5%.

Regarding `C=C1C[C@H]2O[C@@H]3[C@@H]4[C@H](CC[C@@](C)(O)[C@@H]42)[C@H](C)COC3(C)[C@@H](OC(=O)CCCCCCC)CC1=O` (some centres undefined), the Potency is 48.4 µM (active).

A further assay in a line: qHTS for activators of Nrf2/ARE signaling pathway screened against the NCATS CANVASS Library (AID 1347391). For activation: 0% is about no effect. Note: nearly all actives have a fitted effect of over 60% in size. Note: potency is the fitted concentration of half-maximal effect. Conditions: ARE-bla HepG2, beta-lactamase reporter, 16 h; series mostly up to 46.1 µM; activation: at the top concentration. The method, boiled down: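 HepG2 ARE-bla; cpd 11-pt qHTS, 16 h 37C/5% CO2; CCF4 substrate 2 h RT; read ex 405 / em 460 + 530 nm. Viability by CellTiter-Glo luminescence, 30 min RT.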
For `CC[C@@H](C)[C@H]1NC(=O)C(CC(C)C)NC(=O)[C@@H](CC(C)C)NC(=O)[C@H](Cc2c[nH]c3ccccc23)NC(=O)CNC(=O)[C@@H](CC(N)=O)NC1=O` (stereo partly drawn) (cyclo(GW[dL][ξL][dI][dN])), the “activation” value was 1.88%.

For `COc1cc2oc3ccccc3c(=O)c2cc1OC`, the Potency is 3.41 µM (active).

For the compound `COc1cc2ccc(=O)oc2c(O)c1O[C@@H]1O[C@H](CO)[C@@H](O)[C@H](O)[C@H]1O`, the “activation” value is 5.11% [at 27.5 µM].

For `O=C1CCC(=O)N(O)CCCCCNC(=O)CCC(=O)N(O)CCCCCNC(=O)CCC(=O)N(O)CCCCCN1`, the “activation” value was -8.46%.

`C=C1C[C@H]2O[C@@H]3[C@@H]4[C@H](CC[C@@](C)(O)[C@@H]42)[C@H](C)COC3(C)[C@@H](OC(=O)CCCCCCC)C[C@H]1O` (some centres undefined): the Potency is 20.9 µM (active).

Take `C[C@H](c1cnc(N)[nH]1)c1ccc(O)c2[nH]cc(-c3cnc(-c4c[nH]c5ccccc45)c(=O)[nH]3)c12`: the “activation” value is -6.11%.

With `COc1ccc([C@@H]2c3cc4c(cc3C[C@H](C)C2C)OCO4)cc1OC` (some centres undefined), the “activation” value was 9.29%.
